Source: PubChem BioAssay (National Center for Advancing Translational Sciences (NCATS))
Sampled rows, rich in hits. Any-hit rate of the full collection: about 6.5%.
Marburg entry inh: inhibitors of Marburg virus binding or cell entry | Marburg virus pseudotyped entry inhibition, cell reporter | Potency, µM (doses to about 37.8 µM), for the others: at the top dose activity change, negative = inhibition, usual class: inhibitors | 300,000 compounds, 1.8% hits; calls by dose curve; tested in HEK293 cells; also: potency is read from the fitted curve at half-maximal effect
HCMV antiviral: blocks human cytomegalovirus replication | HFF cells, HCMV-luciferase reporter, 72 h; stronger effect = lower value | activity change, negative = inhibition, % at 57.5 µM | 410,000 compounds, 4.5% hits | AID 1259415; in the data active = activity change below about -60%; inconclusive = no clear call, values can overlap the other calls; inactive = above about -39%
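After 16 h attachment at 37C, HFF cells received test compound and HCMV-luciferase (1 PFU/cell); reporter luminescence read 72 h later, data normalized against buffer-only and known inhibitor Salinomycin.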
LASV entry inh: blocks Lassa virus binding to or entry into cells. 300,000 compounds, 1.2% hits. Potency, µM (titrated, usually from 37.9 µM), inactives show top-dose activity change, negative = inhibition, usual class: inhibitors. AID 540256. Lassa virus pseudotype entry inhibition, cell reporter; calls by dose curve; tested in HEK293 cells; also: potency is read from the fitted curve at half-maximal effect; nearly all actives have a fitted effect of over 50% in size
Vaccinia mCherry: inhibitors of vaccinia virus infection (mCherry reporter signal). Vaccinia virus mCherry reporter infection, fluorescence. 310,000 compounds, 0.63% hits. AID 720579. Potency, µM (titrated, usually from 36.5 µM), for inactives: top-dose activity change, negative = inhibition, usual class: inhibitors; calls by dose curve; tested in A549 cells; also: potency is read from the fitted curve at half-maximal effect; nearly all actives have a fitted effect of over 35% in size
Vaccinia Venus: vaccinia inhibition (Venus reporter) | AID 720580 | Potency, µM (doses to about 36.5 µM), for the others: at the top dose activity change, negative = inhibition, most hits filed as inhibitors | Vaccinia virus Venus reporter expression, fluorescence | 330,000 compounds, 0.46% hits; calls by dose curve; tested in A549 cells; also: potency is read from the fitted curve at half-maximal effect; nearly all actives have a fitted effect of over 30% in size
FMDV inh: foot and mouth disease virus antiviral activity. FMDV antiviral cell-based qHTS. Potency, µM (doses to about 57.9 µM), inactives show at the highest dose activity change, negative = inhibition, usual class: inhibitors. 410,000 compounds, 1.2% hits. AID 1159524; calls by dose curve; tested in HEK293T cells; also: read-out not given here; potency is read from the fitted curve at half-maximal effect; nearly all actives have a fitted effect of over 45% in size
Numbers without * were called inactive; i = inactive; ? = inconclusive; nt = no result given; [ ] = dose if it differs, or a comment. % is scaled to controls: 0 for no effect and ±100 for the full control effect.

SMILES	Marburg entry inh	HCMV antiviral	LASV entry inh	Vaccinia mCherry	Vaccinia Venus	FMDV inh
CCOC(=O)/C(C#N)=N/Nc1c(C)n(C)n(-c2ccccc2)c1=O	7%[46.1 µM]	3	-25%[46.1 µM]	?	-7%	-4%
COc1ccc(CC(=O)N2CCc3cc(OC)c(OC)cc3C2COc2cc(C)cc(C)c2)cc1OC (configuration not stated)	nt	6	?	-3%	-5%	-2%
Cc1ccc(C(C)NC(=S)NCc2ccc(F)cc2)cc1C (configuration not stated)	nt	-82*	nt	nt	nt	2%
NC(Cc1ccc(Cl)cc1)c1csc(NC(=O)Nc2ccccc2)n1 (configuration not stated)	nt	14	nt	?	?	-27%
CCC(=O)Nc1ccc(Cl)c(-c2nc3ccccc3[nH]2)c1	-2%[46.1 µM]	-16	6%[46.1 µM]	0%	-23%	-22%
Oc1c(CN2CCCCC2)cc(COCc2ccccc2)c2cccnc12	?	-96*	2.2µM*	2.5µM*	?	-28%
CCOc1cc(S(=O)(=O)NCc2ccncc2)ccc1Cl	?	-84*	?	i	-18%	-10%
CC(NC(=O)/C(C#N)=C/c1ccc(OCC(=O)O)cc1)c1ccccc1 (configuration not stated)	nt	23	nt	nt	nt	1%
Cc1ccc2cc(/C=N/NC(=O)[C@H]3C[C@@H]3c3ccccc3)c(Cl)nc2c1	4%	14	0.065µM*	nt	nt	-19%
O=C(NCC1Cc2cccc(-c3cnccn3)c2O1)C1COc2ccccc2O1 (configuration not stated)	nt	nt	nt	i	-12%	0%
c1ccc(-c2cn3nc(-c4ccccc4)cnc3n2)cc1	-4%	30	?	i	-12%	5%
CC(C)=CCCC(C)=CCON=C1C[C@@H](O)[C@@H](O)[C@@H]2[C@H]3C(=O)N(C[C@@H]4CCCO4)C(=O)[C@@H]3CC[C@@H]12	-5%[14.2 µM]	nt	nt	nt	nt	nt
COc1ccc2cc3cc(C(=O)NCCc4ccc(OC)c(OC)c4)oc3nc2c1	?	-30	?	-12%	?	8.9µM*
CN(C(=S)Nc1ccc(SC(F)F)cc1)C(c1ccccc1)c1ccccc1	nt	-72*	nt	nt	nt	-13%
CC(C)(C)OC(=O)N1CCC(c2c(C(=O)NCc3cccs3)cnn2-c2cccc(F)c2)CC1	nt	27	?	-10%	-22%	-5%
COc1ccc(NC(=O)N(C)C[C@H]2Oc3c(NC(=O)c4nc5ccccc5s4)cccc3C(=O)N([C@@H](C)CO)C[C@H]2C)cc1	nt	-103*	nt	-10%	?	-14%
COc1ccc(OC)c(CCNC(=O)CS(=O)(=O)Cc2nc(-c3ccc(C)cc3)oc2C)c1	-9%	2	3%	nt	nt	-25%
CN(Cc1cccs1)c1nc(-c2cccnc2)nc2ccccc12	?	-23	-17%	-15%	-19%	32µM*
Cc1cc(C)c(C(=O)/C=C/c2cccc3ccccc23)c(=O)[nH]1	?	-104*	6.3µM*	5µM*	8.9µM*	?
Cn1c(-c2ccncc2)nc2cc(C(=O)N3CCCC3c3nccs3)cc(NC(=O)C3CCC3)c21 (configuration not stated)	nt	nt	nt	-9%	3%	-5%
Cc1cc(C(=O)CSc2nncs2)c(C)n1-c1c(C)n(C)n(-c2ccccc2)c1=O	18%	-21	12%	-14%	-9%	nt
CSc1nc(N)nc(SCC(=O)Nc2cccc(F)c2)c1C#N	?	-65*	?	?	?	?
CC(C)n1cnc2c(NCc3ccc(S(N)(=O)=O)cc3)nc(NCc3ccc(S(N)(=O)=O)cc3)nc21	nt	11	nt	-10%	0%	-13%
Cc1cc(C)c(C(=O)CC(=O)c2ccccc2Cl)c(O)c1	?	-70*	-11%	i	-24%	57%
